Measured values published in PubChem BioAssay AID1159580 (chemical genetic matrix, 2015).
Screen size: about 5,500 compounds; about 2,000 (36%) were called active. Not shown: some 18% with an inconclusive outcome. Cut-off read from the data, not from the text of the source: active = normalized growth mostly below about 0.91 (no sharp cut-off); inconclusive = no clear call, values can overlap the other calls; inactive = mostly above about 0.92. This is one part of the list.

Test: chemical genetic growth profiling, strain panel (AID 1159580);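 note: tested at 20 µM; growth read once vehicle control cultures reached saturation at 30 °C; 1 = growth at the plate median or of vehicle wells; lower values mean less growth of the strain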
Details: S. cerevisiae deletion strains, growth OD

Measured: normalized growth

NC(=O)c1ccccc1N1CCCCC1
inactive: locus YAL013W, strain DEP1, hits give low values 1.01 | locus YBR229C, strain ROT2, hits give low values 0.986 | locus YDL101C, strain DUN1, hits give low values 0.949 | locus YDR150W, strain NUM1, hits give low values 0.912 | locus YEL061C, strain CIN8, hits give low values 1.02 | locus YGR078C, strain PAC10, hits give low values 0.997 | locus YHR030C, strain SLT2, hits give low values 0.986 | locus YHR087W, strain rtc3, hits give low values 1.05 | locus YJL187C, strain SWE1, hits give low values 1.02 | locus YJR043C, strain POL32, hits give low values 0.99 | locus YJR075W, strain HOC1, hits give low values 0.965 | locus YKL190W, strain CNB1, hits give low values 1.01 | locus YLR039C, strain RIC1, hits give low values 1.02 | locus YLR058C, strain SHM2 (second series), hits give low values 1.02 | locus YLR085C, strain ARP6, hits give low values 1.06 | locus YLR262C, strain YPT6, hits give low values 1.02 | locus YML094W, strain GIM5, hits give low values 1.02 | locus YMR219W, strain ESC1, hits give low values 0.997 | locus YMR263W, strain SAP30, hits give low values 0.941 | locus YNL128W, strain TEP1, hits give low values 0.996 | locus YNL153C, strain GIM3, hits give low values 0.993 | locus YNL298W, strain CLA4 (second series), hits give low values 0.991 | locus YNL322C, strain KRE1, hits give low values 0.994 | locus YNR030W, strain Alg12, hits give low values 1 | locus YOL006C, strain TOP1, hits give low values 0.991 | locus YPL055C, strain LGE1, hits give low values 0.998 | locus YPL241C, strain CIN2, hits give low values 0.994 | locus YPR135W, strain CTF4, hits give low values 0.907
